Experimental findings from ChEMBL document CHEMBL3433997, “St. Jude Leishmania screening dataset” (2016) are described below.

“And” between values parts separate entries of the source, which are not always exact repeats. Equal entries are not always repeated.

The target in this experiment is Solute carrier family 2, facilitated glucose transporter member 1 (Homo sapiens) (UniProt P11166). Nature of the experiment: ST_JUDE_LEISH: Cytotoxicity at 2uM final concentration against transgenic Leishmania Mexicana promastigotes LmGLUT1 that are glucose transport deficient and complemented with the human glucose transporter GLUT1. Activity is measured by DNA content using SYBR green in vitro. The format is functional.
Solute carrier family 2, facilitated glucose transporter member 1 (Homo sapiens), sequence (P11166 whole entry): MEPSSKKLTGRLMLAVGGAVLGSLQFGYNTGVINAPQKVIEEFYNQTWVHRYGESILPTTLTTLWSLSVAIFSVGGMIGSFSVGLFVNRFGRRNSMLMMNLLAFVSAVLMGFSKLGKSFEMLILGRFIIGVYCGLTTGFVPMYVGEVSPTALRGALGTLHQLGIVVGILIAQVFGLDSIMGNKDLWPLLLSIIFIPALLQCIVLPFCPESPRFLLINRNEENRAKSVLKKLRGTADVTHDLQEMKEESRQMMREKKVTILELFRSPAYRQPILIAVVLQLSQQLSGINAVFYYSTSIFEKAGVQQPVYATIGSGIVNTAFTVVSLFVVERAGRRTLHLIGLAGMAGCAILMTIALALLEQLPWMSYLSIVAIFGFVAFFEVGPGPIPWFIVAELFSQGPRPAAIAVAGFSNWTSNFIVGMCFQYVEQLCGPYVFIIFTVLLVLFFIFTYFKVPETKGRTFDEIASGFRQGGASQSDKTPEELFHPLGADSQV
The inhibition is the change of the read-out against control, counted positive when it falls. For `CN1CC=C(c2c[nH]c3ccc(C(=O)c4nccs4)cc23)CC1`, the inhibition was -1.82%.
With `NCc1ccc(-c2ccccc2CN(C(=O)Nc2ccccc2)C2CCN(Cc3ccccc3)CC2)cc1` the figure was 2.32%; with `COc1ccc(OC)c(CNCC(O)c2cc(C(F)(F)F)cc(C(F)(F)F)c2)c1` (centres undefined), 5.31%.
On to `O=c1n[n+](C2CCCCC2)[n-]o1`, for which the inhibition was -0.73%.
On to `COC(=O)c1sccc1NC(=S)NC1CCC(CN2CCC(c3c[nH]c4ccccc34)CC2)CC1` (centres undefined), for which the inhibition was 4.17% and 2.22%.
As for `O=C(/C=C/c1ccc(Cl)c(Cl)c1)NCCC1CCC(N2CCC(c3c[nH]c4ccccc34)CC2)CC1` (centres undefined), the figure is 6.03%; as for `CN(c1cc(NC(=O)c2ccc(F)cc2)ccn1)C1CCN(Cc2cccc(C#N)c2)CC1`, 3.24%.
As for `CS(=O)(=O)Nc1ccc2[nH]cc(C3CCN(CC4CCN(C(=O)/C=C/c5ccc(Cl)c(Cl)c5)CC4)CC3)c2c1`, the figure is 4.43%; as for `C=C[C@H]1CN2CC[C@H]1C[C@H]2[C@H](OS(=O)(=O)O)c1ccnc2ccccc12`, 9.31%; as for `CNCCCCCCOc1ccc(CC(C)NCC(O)c2cccc(C(F)(F)F)c2)cc1` (centres undefined), 18.4%.
For `CCN1CCC2(c3cccc(OC)c3)Cc3nc4ccccc4c(-c4ccccc4)c3CC2C1` (centres undefined), the inhibition is 3.21%.
As for `CC[C@H]1CN2CC[C@@H]1C[C@H]2[C@H](O)c1cc(-c2ccc(F)cc2)nc2ccc(O)cc12`, the figure is -0.76%; as for `Cc1cc(N)nc2cc(CNCCc3ccccc3Br)ccc12`, 0.26%; as for `O=C(CSc1ccc(Cl)cc1)NC1CCC(CN2CCC(c3c[nH]c4ccccc34)CC2)CC1` (centres undefined), 5.29%.
As to `Cc1[nH]c2ccccc2c1C1=CCN(CCCCCNC(=O)/C=C/c2ccc(Cl)c(Cl)c2)CC1`, the inhibition came out at 5.3%.
Take `O=C(/C=C/c1ccc(Cl)c(Cl)c1)NCCCCCN1C2CCC1CC(c1c[nH]c3ccccc13)C2` (centres undefined): the inhibition turned out to be 0.42%.
As for `Cc1c(C)c2c(c(C)c1O)CC[C@](C)(C(=O)N1CCC(CN3CCC(c4c[nH]c5ccccc45)CC3)CC1)O2`, the figure is 3.34%.
As to `CCCCCc1cc(O)c2c(c1)OC(C)(C)CC2C1=CCN(Cc2cccnc2)CC1` (centres undefined), the inhibition was -0.46%.
For `CCCCCCC(C)(C)c1cc(O)c2c(c1)OC(C)(C)c1ccncc1-2`, the inhibition is 1.05%.
Consider `CCN(CC)CCOC(=O)C(OC)(c1ccccc1)c1ccccc1`, for which the inhibition was determined as 0.95%.
For the molecule `COC(=O)c1ccc(CC(C)NCC(O)c2ccc(F)c(Cl)c2)cc1` (centres undefined), the inhibition came out at 0.56%.
On to `COCCNCc1cccc(-c2ccc(CN(C(=O)NC3CCCCC3)C3CCN(Cc4ccccc4)CC3)cc2)c1`, for which the inhibition was found to be 7.28%.
As for `O=C(/C=C/c1c(Cl)cccc1Cl)NC1CCC(CN2C3CCC2CC(c2c[nH]c4ccccc24)C3)CC1` (centres undefined), the inhibition is 2.07%.
Consider `CC[C@H]1CN2CC[C@@H]1C[C@H]2[C@H](O)c1ccnc2ccc(OC)cc12`, for which the inhibition turned out to be 0.79%.
On to `CC[C@H]1CN2CC[C@@H]1C[C@H]2[C@H](O)c1cc(-c2cc(Cl)cc(Cl)c2)nc2ccc(OC)cc12`, for which the inhibition was found to be 2.83%.
On to `CCC1(C)CC(CCNCc2ccccc2O)(c2ccc(C)cc2)CCO1` (centres undefined), for which the inhibition is -0.22%.
As for `CCOc1ccc(Br)cc1/C=C/C(=O)Nc1ccc2c(c1)C1CCC2N1C` (centres undefined), the figure is 2.58%; as for `CC[C@H]1CN2CC[C@H]1C[C@H]2[C@H](O)c1cc(-c2ccc(Cl)c(Cl)c2)nc2ccc(OC)cc12`, 12.6%.
In the case of `CC[C@H]1CN2CC[C@H]1C[C@@H]2[C@@H](OC(=O)c1ccc(Cl)cc1)c1ccnc2ccc(OC)cc12`, the inhibition stood at 1.77%.
Take `CO/C(=C\C=C\c1cc2cc(Cl)c(Cl)cc2[nH]1)C(=O)N[C@H]1CN2CCC1CC2`: the inhibition came to 0.86%.
Turning to `CC(Cc1ccc(Oc2ccc(Cl)cc2)cc1)NCC(O)c1cccc(Cl)c1` (centres undefined), the inhibition is -2.67%.
Turning to `CN1CC[C@H](N(Cc2ccccc2F)c2ccc(C#N)c(Cl)c2)C1`, the inhibition amounted to 2.58%.
On to `CNC(=O)c1ccc2[nH]cc(C3CCN(CC4CCC(NC(=O)/C=C/c5ccc(Cl)c(Cl)c5)CC4)CC3)c2c1` (centres undefined), for which the inhibition worked out at 9.29%.
Regarding `COCCSc1ccc(CC(C)NCC(O)c2cccc(Cl)c2)cc1` (centres undefined), the inhibition amounted to 0.56%.
For the molecule `C=C[C@H]1CN2CC[C@@H]1C[C@H]2[C@H](O)c1cc(-c2ccc(F)cc2)nc2ccc(OC)cc12`, the inhibition stood at 6.56%.
Regarding `CC[C@H]1CN2CC[C@H]1C[C@H]2[C@H](O)c1cc(N2CCCC(CO)C2)nc2ccc(OC)cc12` (some centres undefined), the inhibition stood at 2.62%.
With `COc1ccc(CCNCc2ccc3nc(N)c(C)cc3c2)cc1` the figure was 0.92%; with `CN(C(=O)OCc1ccccc1)C1CCC(CCN2CCC3(CC2)C(=O)NCN3c2cccc(C(F)(F)F)c2)(c2ccccc2)CC1` (centres undefined), 2.48%; with `O=C1Nc2cccc3c2C1(CCCCN1CC=C(c2c[nH]c4ncccc24)CC1)CCC3` (centres undefined), 5.83%.
